A selection: hits, their analogues and other compounds. The true share with any hit is near 2.7%.
IDH1 R132H inh = human IDH1 R132H inhibition; hit rate 0.093% among 390,000; O75874; Potency, µM (doses to about 76.6 µM), usual class: inhibitors; IDH1-R132H enzyme, NADPH consumption, diaphorase/resazurin fluorescence; further: nearly all actives have a fitted effect of over 65% in size
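IDH1-R132H (0.5 ug/mL dispensed) in pH 7.5 Tris buffer was preincubated 30 min with compound, then given a substrate mix of 0.016 mM NADPH and 2 mM alpha-KG for 80 min at room temperature; remaining NADPH was read by diaphorase/resazurin fluorescence.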
Nrf2 ARE act = activators of Nrf2 (ARE) signaling; AREc32 ARE-luciferase reporter (MCF7-derived line), luminescence, 24 h; Potency, µM (doses to about 46.1 µM), most hits filed as activators; AID 624171; hit rate 0.31% among 410,000; further: nearly all actives have a fitted effect of over 65% in size
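Luciferase luminescence (Steady-Glo, 30 min at room temperature) served as the read-out of ARE activation in AREc32 cells treated with compounds for 24 hr at 37 deg C.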
LDHA inh = LDHA (human) enzyme inhibition. P00338. activity change, % (values are at about 110 or 230 µM). AID 1347041. purified LDHA, NADH/diaphorase-resazurin fluorescence; hits give low values. hit rate 0.15% among 480,000; in the data active means activity change below about -30%; inconclusive means mostly about -25% to -30%
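Remaining NADH was detected by diaphorase (0.133 mg/mL) converting 37 µM resazurin to fluorescent resorufin, read at 0 and 20 minutes. The preceding 5-minute room-temperature reaction used 2 nM LDHA, 0.2 mM sodium pyruvate and 0.06 mM NADH at pH 7.4.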
ALOX12 inh = blocks human arachidonate 12S-lipoxygenase | hit rate 1.1% among 580,000 | purified 12hLO, xylenol orange hydroperoxide absorbance | Potency, µM (titrated, usually from 108 µM), usual class: inhibitors | P18054 | AID 1671190
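Hydroperoxide product was detected by ferrous iron/xylenol orange as the 573 to 405 nm absorbance ratio. Arachidonic acid at 40 uM (final) was turned over for 30 min at room temperature by 150 nM human 12hLO, pH 7.0 Hepes buffer, after 15 min compound preincubation.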
Nrf2 inh = Nrf2 pathway inhibition | hit rate 2.1% among 360,000 | A549 ARE-Fluc reporter, luciferase luminescence, 18-24 h | Potency, µM (doses to about 46 µM), most hits filed as inhibitors; further: nearly all actives have a fitted effect of over 60% in size
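A549 ARE_Fluc cells, 5000/well, 5% FBS OPTI-MEM; compounds in dose-response, 18-24 h at 37 °C/5% CO2; CellTiter-Fluor viability read (Ex 405/Em 525), then BugLite luciferase luminescence = Nrf2 activity.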
A549 tox-1 = counter-screen for Nrf2 inhibitors: cytotoxicity in A549 cells; A549 ARE-Fluc cells, CellTiter-Fluor viability, 18-24 h; Potency, µM (doses to about 46 µM), usual class: inhibitors; hit rate 0.16% among 390,000; AID 504648
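Cytotoxicity counterscreen: CellTiter-Fluor fluorescence was measured in A549 ARE_Fluc cells after 18-24 h of compound exposure in a concentration series. The subsequent BugLite luminescent read reports ARE-luciferase activity.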
FLuc enzyme inh = counter-screen for Nrf2 inhibitors: firefly luciferase enzyme inhibition; shares compounds with Nrf2 inh; purified firefly luciferase, luminescence inhibition; Potency, µM (series often up to 57.5 µM), most hits filed as inhibitors; hit rate 4% among 1,400; AID 720522; further: nearly all actives have a fitted effect of over 65% in size
Target sequence (P08659 whole entry, looked up): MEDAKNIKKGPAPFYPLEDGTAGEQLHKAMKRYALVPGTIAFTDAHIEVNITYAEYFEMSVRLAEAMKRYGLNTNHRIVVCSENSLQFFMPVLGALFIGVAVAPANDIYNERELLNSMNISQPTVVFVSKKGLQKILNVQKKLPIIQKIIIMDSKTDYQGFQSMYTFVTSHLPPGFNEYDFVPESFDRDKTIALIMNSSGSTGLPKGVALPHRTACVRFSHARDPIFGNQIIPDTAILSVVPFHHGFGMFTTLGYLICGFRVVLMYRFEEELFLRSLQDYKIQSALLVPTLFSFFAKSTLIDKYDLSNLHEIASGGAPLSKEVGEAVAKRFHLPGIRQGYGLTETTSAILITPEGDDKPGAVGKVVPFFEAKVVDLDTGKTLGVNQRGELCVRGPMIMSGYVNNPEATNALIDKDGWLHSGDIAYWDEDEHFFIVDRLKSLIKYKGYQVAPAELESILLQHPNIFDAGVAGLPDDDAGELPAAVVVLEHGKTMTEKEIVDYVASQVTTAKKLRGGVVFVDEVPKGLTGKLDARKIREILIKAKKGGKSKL
A549 tox-2 = A549 cytotoxicity, Nrf2 inhibitor counterscreen | shares compounds with Nrf2 inh | A549 ARE-Fluc cells, cytotoxicity counterscreen | Potency, µM (top dose mostly 46.1 µM), most hits filed as inhibitors | hit rate 2% among 1,400;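 further: cells exposed to compounds for 18 to 24 hours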
Nrf2 ARE inh = reduces Nrf2 ARE reporter signal in A549 cells | shares compounds with Nrf2 inh | A549 ARE-firefly luciferase reporter, luminescence | Potency, µM (doses to about 46.1 µM), usual class: inhibitors | hit rate 74% among 1,400 | AID 720524; further: nearly all actives have a fitted effect of over 65% in size
Large screens that a line does not name were inactive (follow-up assays come after a bar, where shown). Unless noted, the call rests on the fitted dose curve; in most records, active means well fitted curve in the direction sought with a large enough effect; inconclusive means small, poorly fitted or top-dose-only effect, or another doubt; inactive means no such curve, though single readings can be large; an effect the other way counts as inactive or inconclusive.

CCc1ccccc1NC(=O)CSC1=C(C#N)C2(CCC(C(C)(C)C)CC2)C(C#N)C(=O)N1 (centres undefined)	ALOX12 inh inconclusive (no result: IDH1 R132H inh, Nrf2 ARE act, Nrf2 inh, A549 tox-1)
CC(=O)Nc1ccc(C(C)=O)cc1OCc1ccccc1C	none (no result: IDH1 R132H inh, Nrf2 ARE act, Nrf2 inh, A549 tox-1)
Fc1ccc(NC(=S)Nc2ccc(Cl)cc2)cc1	none
COc1cc2c(oc(=O)c3cc(C)cc(OC)c32)c2c(C3OC(C)C(O)C(C)(O)C3O)ccc(O)c12 (centres undefined)	Nrf2 inh 1.3µM, A549 tox-1 5.8µM | FLuc enzyme inh inactive | A549 tox-2 inconclusive | Nrf2 ARE inh 1.8µM
Cc1c(C(C)NC(=O)c2cc(COc3cccc4cnccc34)on2)cnn1C (centres undefined)	Nrf2 inh 8.2µM | FLuc enzyme inh inactive | A549 tox-2 inactive | Nrf2 ARE inh 7.3µM
CC1CCN(C(=O)c2cc3c(s2)CCC(C(=O)NCCCN2CCOCC2)C3)CC1 (centres undefined)	none (no result: IDH1 R132H inh, Nrf2 ARE act, LDHA inh, Nrf2 inh, A549 tox-1)
CC(=O)N/C(=C\c1ccccc1)C(=O)O	ALOX12 inh inconclusive (no result: IDH1 R132H inh, Nrf2 ARE act, Nrf2 inh, A549 tox-1)
COc1ccc(-c2nc(CSCC(=O)N3CCN(c4cc(Cl)ccc4C)CC3)c(C)o2)cc1	ALOX12 inh inconclusive, Nrf2 inh 7.3µM | FLuc enzyme inh inconclusive | A549 tox-2 inconclusive | Nrf2 ARE inh 12µM
COc1ccc(N=C2NC(=O)/C(=C/c3ccco3)S2)cc1	ALOX12 inh inconclusive, Nrf2 inh inconclusive
Cc1cccnc1CN1CCN(C(=O)c2cc(COc3ccc4ncccc4c3)on2)CC1	Nrf2 inh 4.1µM | FLuc enzyme inh inactive | A549 tox-2 inactive | Nrf2 ARE inh inconclusive
CCOc1ccc(Oc2ccccc2NC(=O)CSCC(=O)Nc2cc(C)on2)cc1	Nrf2 inh 9.2µM | FLuc enzyme inh inactive | A549 tox-2 inactive | Nrf2 ARE inh 7.31µM
O=C(NC1CCCCCCC1)c1cc(COc2ccc3ncccc3c2)on1	Nrf2 inh 3.3µM, A549 tox-1 inconclusive | FLuc enzyme inh inactive | A549 tox-2 inactive | Nrf2 ARE inh 2.9µM
Cc1ccc(C(=O)Oc2cc(N)n(S(=O)(=O)c3ccc(C)cc3)n2)cc1	Nrf2 inh 1.2µM | FLuc enzyme inh inactive | A549 tox-2 inactive | Nrf2 ARE inh 4.6µM
COc1ccc(S(=O)(=O)n2nc(OC(=O)c3ccc(C)cc3)cc2N)cc1	Nrf2 inh 0.58µM | FLuc enzyme inh inactive | A549 tox-2 inactive
Cc1nc(C)c(C(=O)NNS(=O)(=O)c2ccc3ccccc3c2)s1	Nrf2 inh 9.2µM | FLuc enzyme inh inactive | A549 tox-2 inactive | Nrf2 ARE inh inconclusive
O=S(=O)(Nc1cc(Br)cc2cccnc12)c1cccc2ccccc12	Nrf2 inh 2.31µM, A549 tox-1 inconclusive (no result: IDH1 R132H inh, Nrf2 ARE act, ALOX12 inh) | FLuc enzyme inh inactive | A549 tox-2 inconclusive | Nrf2 ARE inh 7.31µM
CC(C)(C)c1nc(N2CCN(C(=O)c3ccco3)CC2)c2nnn(Cc3ccccc3)c2n1	Nrf2 inh 8.2µM, A549 tox-1 inconclusive | FLuc enzyme inh inactive | A549 tox-2 inconclusive | Nrf2 ARE inh 1.3µM
O=C(Nc1nnc(-c2ccco2)o1)c1ccc(Br)cc1	none (no result: IDH1 R132H inh, Nrf2 ARE act, ALOX12 inh, Nrf2 inh, A549 tox-1)
CCC(O)C1CCN(C(=O)c2cc(COc3ccc4ncccc4c3)on2)CC1 (centres undefined)	Nrf2 inh 1.8µM, A549 tox-1 inconclusive | FLuc enzyme inh inactive | A549 tox-2 inactive | Nrf2 ARE inh 1.5µM
CC(NC(=O)c1cccc(N(C)C)c1)c1ccccc1 (centres undefined)	none (no result: IDH1 R132H inh, Nrf2 ARE act, Nrf2 inh, A549 tox-1)
COc1ncccc1C(=O)N1CCCC(N2CCN(c3cccc(Cl)c3)CC2)C1 (centres undefined)	Nrf2 inh 8.2µM | FLuc enzyme inh inactive | A549 tox-2 inactive | Nrf2 ARE inh inconclusive
COc1ccc2[nH]c(=S)[nH]c2c1	ALOX12 inh inconclusive (no result: Nrf2 inh)
CC1CCc2nc(-c3cc4ccc(O)cc4oc3=O)sc2C1 (centres undefined)	Nrf2 inh 2.31µM, A549 tox-1 inconclusive (no result: IDH1 R132H inh, Nrf2 ARE act, ALOX12 inh) | FLuc enzyme inh 0.0379µM | A549 tox-2 inactive | Nrf2 ARE inh 18.4µM
O=C(CSc1nc2ccccc2s1)N/N=C/c1ccc(C(=O)O)cc1	Nrf2 inh inconclusive
COc1cc(OC)c(C2SCCN2S(=O)(=O)c2ccc3ccccc3c2)cc1OC (centres undefined)	ALOX12 inh inconclusive (no result: IDH1 R132H inh, Nrf2 ARE act, Nrf2 inh, A549 tox-1)
O=C(CNc1cc(S(=O)(=O)N2CCCC2)ccc1OCC(F)(F)F)Nc1ccc(SC(F)F)cc1	Nrf2 inh 5.17µM, A549 tox-1 inconclusive | FLuc enzyme inh inactive | A549 tox-2 inactive | Nrf2 ARE inh inconclusive
Cc1cccc2cc3c(nc12)SC(=NCC1CCCO1)N(Cc1ccco1)C3 (centres undefined)	none (no result: ALOX12 inh)
Cc1ccc2cc(C(=O)N(Cc3ccco3)C3CC3)[nH]c2c1	none (no result: IDH1 R132H inh, Nrf2 ARE act, Nrf2 inh, A549 tox-1)

Compound activity (PubChem)
